BAZ2B block: BAZ2B (human) inhibition. AlphaScreen BAZ2B-H3K14Ac peptide displacement. actives 4.4% (n = 360,000). AID 504333. Q9UIF8. Potency, µM (doses to about 114 µM), actives largely listed as inhibitors; also: nearly all actives have a fitted effect of over 60% in size
Target sequence (Q9UIF8 whole entry, looked up): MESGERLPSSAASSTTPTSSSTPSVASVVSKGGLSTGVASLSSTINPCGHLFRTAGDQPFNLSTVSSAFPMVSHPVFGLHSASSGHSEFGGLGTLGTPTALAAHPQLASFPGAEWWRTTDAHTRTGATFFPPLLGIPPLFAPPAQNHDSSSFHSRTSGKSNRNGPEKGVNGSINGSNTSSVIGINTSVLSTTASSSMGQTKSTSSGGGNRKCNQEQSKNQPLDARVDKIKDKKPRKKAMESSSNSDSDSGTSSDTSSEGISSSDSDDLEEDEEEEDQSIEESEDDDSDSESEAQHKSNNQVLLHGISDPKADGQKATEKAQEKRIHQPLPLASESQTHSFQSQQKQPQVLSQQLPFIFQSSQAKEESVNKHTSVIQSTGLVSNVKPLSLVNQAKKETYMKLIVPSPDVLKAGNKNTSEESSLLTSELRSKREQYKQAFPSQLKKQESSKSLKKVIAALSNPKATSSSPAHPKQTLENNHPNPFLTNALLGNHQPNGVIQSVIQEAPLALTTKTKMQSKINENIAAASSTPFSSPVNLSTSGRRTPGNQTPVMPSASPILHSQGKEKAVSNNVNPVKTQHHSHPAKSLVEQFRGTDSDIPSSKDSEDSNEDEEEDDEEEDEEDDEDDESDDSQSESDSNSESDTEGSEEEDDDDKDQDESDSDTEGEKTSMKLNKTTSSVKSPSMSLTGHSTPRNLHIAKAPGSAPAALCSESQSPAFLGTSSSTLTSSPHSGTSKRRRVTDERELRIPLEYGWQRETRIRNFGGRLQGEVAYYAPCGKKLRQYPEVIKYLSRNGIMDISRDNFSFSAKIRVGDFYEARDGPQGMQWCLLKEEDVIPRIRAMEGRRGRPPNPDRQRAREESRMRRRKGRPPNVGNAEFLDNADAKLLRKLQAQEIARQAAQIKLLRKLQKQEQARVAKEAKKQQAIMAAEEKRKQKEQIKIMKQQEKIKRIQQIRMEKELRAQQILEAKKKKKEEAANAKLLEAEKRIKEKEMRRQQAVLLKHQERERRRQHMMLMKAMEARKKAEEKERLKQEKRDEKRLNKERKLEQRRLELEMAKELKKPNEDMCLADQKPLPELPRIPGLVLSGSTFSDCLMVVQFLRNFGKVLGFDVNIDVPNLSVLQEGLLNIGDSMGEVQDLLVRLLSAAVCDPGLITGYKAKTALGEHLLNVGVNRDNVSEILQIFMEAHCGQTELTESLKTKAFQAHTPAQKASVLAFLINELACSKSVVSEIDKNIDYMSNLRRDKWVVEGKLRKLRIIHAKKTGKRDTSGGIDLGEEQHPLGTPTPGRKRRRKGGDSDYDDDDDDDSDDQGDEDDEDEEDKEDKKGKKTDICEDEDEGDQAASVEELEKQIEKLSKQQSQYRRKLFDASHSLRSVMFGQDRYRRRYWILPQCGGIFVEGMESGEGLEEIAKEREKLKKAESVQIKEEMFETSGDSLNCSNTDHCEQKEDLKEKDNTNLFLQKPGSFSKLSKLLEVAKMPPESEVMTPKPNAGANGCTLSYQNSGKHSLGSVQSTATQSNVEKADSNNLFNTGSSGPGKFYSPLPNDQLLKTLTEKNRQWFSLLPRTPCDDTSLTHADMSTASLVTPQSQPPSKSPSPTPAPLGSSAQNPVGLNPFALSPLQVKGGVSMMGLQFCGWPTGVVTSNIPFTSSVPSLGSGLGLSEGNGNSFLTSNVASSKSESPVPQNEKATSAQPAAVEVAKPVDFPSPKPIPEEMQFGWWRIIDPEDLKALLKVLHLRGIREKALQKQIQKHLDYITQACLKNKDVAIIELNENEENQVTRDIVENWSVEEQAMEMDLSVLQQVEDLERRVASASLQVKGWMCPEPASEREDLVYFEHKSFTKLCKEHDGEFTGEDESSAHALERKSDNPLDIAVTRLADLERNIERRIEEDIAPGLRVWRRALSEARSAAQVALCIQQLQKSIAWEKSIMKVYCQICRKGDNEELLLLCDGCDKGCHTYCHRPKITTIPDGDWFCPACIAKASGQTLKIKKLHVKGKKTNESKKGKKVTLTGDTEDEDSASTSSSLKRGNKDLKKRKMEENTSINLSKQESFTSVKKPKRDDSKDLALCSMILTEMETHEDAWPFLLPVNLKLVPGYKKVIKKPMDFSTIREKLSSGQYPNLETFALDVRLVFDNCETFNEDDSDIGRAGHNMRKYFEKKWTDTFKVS
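Compounds, titrated to a top concentration of 110 uM, were incubated 30 min at room temperature with preformed BAZ2B/acetyl-K14 H3 peptide complex (50 nM each). Proximity signal was measured by AlphaScreen after 20 min with beads.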
G9a block: inhibitors of human histone lysine methyltransferase G9a. G9a H3K9 monomethylation, AlphaScreen, 2 h. Potency, µM (highest dose often 102 µM), hits mostly inhibitors. actives 8.8% (n = 350,000); also: nearly all actives have a fitted effect of over 75% in size
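Using a bead-based AlphaScreen, monomethylated H3K9 product from 2 h room-temperature reactions (G9a 20 nM, peptide 500 nM, SAM 20 uM) was detected with 0.5 ug/mL rabbit anti-H3K9me1 antibody.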
JMJD2A Tudor inh: JMJD2A Tudor domain (human) inhibition. O75164. AlphaScreen JMJD2A-Tudor / H3K4me3 peptide binding. Potency, µM (top dose mostly 114 µM), actives largely listed as inhibitors. actives 4.4% (n = 390,000). AID 504339; also: nearly all actives have a fitted effect of over 50% in size
HP1b binding inh: inhibitors of HP1-beta chromodomain binding to methylated histone tails | P83916 | AlphaScreen HP1-beta / biotin-H3K9me3 peptide binding | Potency, µM (series often up to 114 µM), hits mostly inhibitors | actives 0.56% (n = 390,000) | AID 540317; also: nearly all actives have a fitted effect of over 70% in size
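HP1-beta protein (50 nM final) preincubated 30 min at room temperature with biotinylated H3(1-18)K9me3 peptide (50 nM) in PBS pH 7.4, 0.01% Tween-20, then compound added for 30 min. AlphaScreen streptavidin donor/nickel chelate acceptor beads (10 ug/mL final), 30 min dark, luminescence read.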
Sfp PPTase inh: Sfp phosphopantetheinyl transferase inhibition; Biochemical Sfp PPTase activity, qHTS; AID 1490; actives 3.5% (n = 310,000); Q9F4F7; Potency, µM, most hits filed as inhibitors;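 also: the enzyme is Sfp with the accession as filed and its product quenches rhodamine fluorescence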
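Fluorescence-quenching assay: 15 nM Sfp-PPTase preincubated 15 min at room temperature with compound, then 5 uM rhodamine-CoA and 12.5 uM BHQ-2-labelled YbbR peptide added. Fluorescence (ex 525/em 598 nm) read at start and after 30 min; difference gives rate.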
Hits are given with their value; [ ] = remark or other dose. In the library only some 12% were active in any assay of this set; here they are far more common. Calls follow the shape of the dose curve; as a rule, active = well fitted curve in the direction sought with a large enough effect; inconclusive = small, poorly fitted or top-dose-only effect, or another doubt; inactive = no such curve, though single readings can be large; an effect the other way counts as inactive or inconclusive.

What do the screens show for `CN(CC(=O)Nc1ccc(N2CCOCC2)cc1)C(=O)COc1ccccc1F`?
BAZ2B block: inactive; G9a block: inconclusive; JMJD2A Tudor inh: inactive; HP1b binding inh: inactive; Sfp PPTase inh: inactive

What do the screens show for `CCN(CC)c1ccc(N=Cc2ccc([N+](=O)[O-])o2)cc1`?
BAZ2B block: 10µM; G9a block: 2.5µM; JMJD2A Tudor inh: 40µM; HP1b binding inh: 22µM; Sfp PPTase inh: 28µM

How did CC(=O)Nc1ccc(NC(=O)c2oc3ccc4c(c3c2C)C(=O)CC(C)(C)O4)cc1 do in these assays?
BAZ2B block: inactive; G9a block: inactive; JMJD2A Tudor inh: inactive; HP1b binding inh: inactive

How did CCN(CC)CCn1nc(C)nc1-c1ccccc1O do in these assays?
BAZ2B block: inconclusive; G9a block: inconclusive; JMJD2A Tudor inh: inactive; HP1b binding inh: inactive; Sfp PPTase inh: inactive

What do the screens show for `CCCN1CCN(C(=S)Nc2sc(CC)cc2C(=O)OC)CC1`?
BAZ2B block: inactive; G9a block: 50µM; JMJD2A Tudor inh: inconclusive; HP1b binding inh: inactive; Sfp PPTase inh: inactive

Results for S=C(NCCCN1CCN(CCCNC(=S)NC2CCCCC2)CC1)NC1CCCCC1 ?
JMJD2A Tudor inh: inactive; HP1b binding inh: inactive

Results for CCN(CC)S(=O)(=O)c1ccc(C)c(NC(=O)CNCc2ccccc2OC)c1 ?
BAZ2B block: inactive; G9a block: 25µM; JMJD2A Tudor inh: 11µM; HP1b binding inh: inactive; Sfp PPTase inh: inconclusive

How did C[C@@H]1O[C@@H](O[C@H]2[C@H](Oc3cc(O)c4c(c3)O[C@H](c3ccc(O)cc3)CC4=O)O[C@H](CO)[C@@H](O)[C@@H]2O)[C@H](O)[C@H](O)[C@H]1O do in these assays?
BAZ2B block: inactive; G9a block: 45µM; JMJD2A Tudor inh: inactive; HP1b binding inh: inactive; Sfp PPTase inh: inactive

Results for NNc1nc2ccccc2nc1C(F)(F)F ?
BAZ2B block: inactive; G9a block: 8.91µM; JMJD2A Tudor inh: inactive[11.4 µM]; HP1b binding inh: inactive; Sfp PPTase inh: inactive

How did CCCCc1nc2c(c3c1C[C@H](C)OC3)CN(S(=O)(=O)c1ccc(NC(C)=O)cc1)CC2 do in these assays?
Sfp PPTase inh: inactive

Results for C=CCOc1ccc(C(c2c(O)nc(SC)[nH]c2=O)c2c(O)nc(SC)[nH]c2=O)cc1 ?
JMJD2A Tudor inh: inactive; HP1b binding inh: inactive

What do the screens show for `CSCC[C@H](NC(=O)[C@@H]1Cc2ccccc2CN1)C(=O)Nc1ccc2c(c1)OCO2`?
BAZ2B block: inconclusive; G9a block: inconclusive; JMJD2A Tudor inh: inconclusive; HP1b binding inh: inactive; Sfp PPTase inh: inactive

What do the screens show for `O=C(Nc1ccc(N2CCCC2)c(Cl)c1)c1cccs1`?
BAZ2B block: 44.7µM; G9a block: 28.2µM; JMJD2A Tudor inh: 44.7µM; HP1b binding inh: inconclusive; Sfp PPTase inh: inactive

How did Cc1ccc2c(c1)c1c(c(=O)n(-c3cccc(Cl)c3)c(=O)n1CC(=O)NCC1CCCO1)n2C (stereo not drawn) do in these assays?
BAZ2B block: inactive; G9a block: inconclusive; JMJD2A Tudor inh: inactive; HP1b binding inh: inactive

Results for CN(C)CC(=O)c1c[nH]c2ccccc12 ?
BAZ2B block: inactive; G9a block: inactive[0.501 µM]; JMJD2A Tudor inh: 50.1µM; HP1b binding inh: inactive; Sfp PPTase inh: inactive

What do the screens show for `Cc1ccc(C(=O)n2nc(-c3ccco3)nc2N)cc1`?
BAZ2B block: inactive; G9a block: inactive; JMJD2A Tudor inh: inactive; HP1b binding inh: inactive; Sfp PPTase inh: inactive

What do the screens show for `COc1ccc(NC(=O)CSc2nc3nc(C)c(Cc4ccc(C)cc4)c(C)n3n2)cc1OC`?
BAZ2B block: inactive; G9a block: inactive; JMJD2A Tudor inh: inactive; HP1b binding inh: inactive

What do the screens show for `CCOc1ccc(Cn2nnc(C(=O)Nc3cccc(SC)c3)c2N)cc1`?
BAZ2B block: inactive; G9a block: inactive; JMJD2A Tudor inh: inactive; HP1b binding inh: inactive

Results for CCCCCCCC(=O)OC(CN1CCCCC1)CN1CCCC1=O (stereo not drawn) ?
BAZ2B block: inactive; G9a block: 11µM; JMJD2A Tudor inh: inactive; HP1b binding inh: inactive; Sfp PPTase inh: inactive

Results for FC(F)(F)c1ccc(Cl)c(NC2=NCCCCC2)c1 ?
BAZ2B block: inactive; G9a block: inactive; JMJD2A Tudor inh: inactive; HP1b binding inh: inactive; Sfp PPTase inh: inactive

Results for Cc1cc(C)cc(NC(=O)Cn2nnc(C(=O)NCc3ccc(F)cc3)c2N)c1 ?
BAZ2B block: inactive; G9a block: inactive; JMJD2A Tudor inh: 10µM; HP1b binding inh: inactive; Sfp PPTase inh: inactive

Results for Cn1nc(-c2ccccc2)cc1NC(=O)c1ccc(Cl)cc1 ?
BAZ2B block: inactive; G9a block: inactive[12.7 µM]; JMJD2A Tudor inh: inactive; HP1b binding inh: inactive

What do the screens show for `Cc1ccc(C(C[N+](=O)[O-])c2c(N)n(C)c(=O)n(C)c2=O)cc1` (stereo not drawn)?
BAZ2B block: inactive; G9a block: inconclusive; JMJD2A Tudor inh: inactive; HP1b binding inh: inactive; Sfp PPTase inh: inactive

Results for CCOCCCn1c(SCC(=O)Nc2oc(C)c3c(C)n[nH]c(=O)c23)nnc1-c1ccncc1 ?
BAZ2B block: inactive; G9a block: 35µM; JMJD2A Tudor inh: inactive; HP1b binding inh: inactive

How did COc1ccc(C(c2nnnn2CCc2ccccc2)N2CCN(C3CCCC3)CC2)cc1 (stereo not drawn) do in these assays?
BAZ2B block: inactive; G9a block: 79.4µM; JMJD2A Tudor inh: inactive; HP1b binding inh: inactive; Sfp PPTase inh: inactive

What do the screens show for `CCC(=O)Nc1cc(-c2nn(C)c(=O)c3ccccc23)ccc1N1CCOCC1`?
BAZ2B block: inactive; G9a block: inactive; JMJD2A Tudor inh: inactive; HP1b binding inh: inactive; Sfp PPTase inh: inactive

How did CCCCCCn1ccc(=N)cc1 do in these assays?
BAZ2B block: inactive; G9a block: inactive; JMJD2A Tudor inh: inactive; HP1b binding inh: inactive; Sfp PPTase inh: inactive

What do the screens show for `COC(=O)Cc1[nH]nc2c1C(c1cc(OC)c(OC)c(OC)c1)C(C#N)=C(N)O2` (stereo not drawn)?
BAZ2B block: inactive; G9a block: inactive; JMJD2A Tudor inh: inactive; HP1b binding inh: inactive; Sfp PPTase inh: inactive

How did COc1ccc(-c2cn(-c3cccc(C)c3)c(=O)[nH]2)cc1OC do in these assays?
BAZ2B block: inconclusive; G9a block: 28µM; JMJD2A Tudor inh: inactive; HP1b binding inh: inactive; Sfp PPTase inh: inactive

What do the screens show for `OCC1(Cc2ccccc2)CCCN(Cc2ccc(-c3ccco3)cc2)C1` (stereo not drawn)?
BAZ2B block: 45µM; JMJD2A Tudor inh: inconclusive; HP1b binding inh: inactive; Sfp PPTase inh: inactive

How did COc1ccc(C(=O)N2CCOCC2)cc1Br do in these assays?
BAZ2B block: inactive; G9a block: inactive[12.7 µM]; JMJD2A Tudor inh: inactive; HP1b binding inh: inactive; Sfp PPTase inh: inactive

How did Cc1oc(-c2cccc(Cl)c2)nc1CSc1nncn2c1cc1occc12 do in these assays?
BAZ2B block: inactive; G9a block: inactive; JMJD2A Tudor inh: inactive; HP1b binding inh: inactive

How did N/C(=N\OC(=O)COc1ccccc1Cl)c1ccccn1 do in these assays?
BAZ2B block: inactive; G9a block: inactive; JMJD2A Tudor inh: inactive; HP1b binding inh: inactive; Sfp PPTase inh: inactive

Results for Cc1ccc(C(=O)NCC(c2cccnc2)N2CCc3ccccc3C2)cc1C (stereo not drawn) ?
BAZ2B block: 13µM; G9a block: inconclusive; JMJD2A Tudor inh: inconclusive; HP1b binding inh: inactive

Source: PubChem
